Experimental data taken from PubChem BioAssay (NCATS).
Active and inactive are the calls of the source. The call rests on the fitted dose curve; in most records, active means well fitted curve in the direction sought with a large enough effect; inconclusive means small, poorly fitted or top-dose-only effect, or another doubt; inactive means no such curve, though single readings can be large or run the other way.

Molecular target: Hexokinase-4 (Homo sapiens) + Glucokinase regulatory protein (Homo sapiens) (UniProt P35557+Q14397)
Test: qHTS assay for inhibitors of recombinant human GCK-GKRP interaction: Diaphorase-coupled assay (AID 743205)
Conditions: G6PDH/diaphorase resorufin fluorescence; series mostly up to 57.5 µM
Source text: Glucokinase (GCK) is a glucose sensor in hepatocytes and pancreatic beta-cells. Hepatic GCK is regulated by glucokinase regulatory protein (GKRP), which is predominantly localized to the liver. GKRP binds to GCK inhibiting its activity in the fasting state while in the presence of glucose the GKRP is displaced. There is an additional layer of regulation by fructose 1-phosphate and fructose 6-phosphate, which inhibit and enhance the GCK-GKRP interaction, respectively. GCK plays a role in glucose homeostasis and there is an interest in the development of strategies to activate GCK to lower blood glucose levels in type 2 diabetes. To date the majority of effort has focused on direct activation of GCK and the assays developed herein look to activate GCK by inhibiting its binding to GKRP. A compound that inhibits the interaction of GCK with GKRP could be important for the treatment of diabetes and can also be used as a tool compound to further elucidate GCK-GKRP biology. To that end, we have developed a sensitive HTS biochemical assay where in GCK activity is coupled to G6PDH and Diaphorase to interrogate the GCK-GKRP interaction. This assay was screened against a small compound library to look for modulators of activity.
2 uL of substrate (columns 1-48) are dispensed into Greiner, black solid-bottom 1536-well assay plates. Compounds (23 nL) are then transferred via Kalypsys pin tool equipped with 1536-pin array (10 nL slotted pins, V&P Scientific, San Diego, CA). The library compounds are in columns 5-48 and columns 1-4 serve as controls with DMSO in columns 1 and 3 and 26 mM 1:1.5 fold serial of gluckokinase activator (GKA-EMD) in column 2 and 26 mM of the glucokinase activator (GKA-EMD) in column 4. Following addition of compound and a 20 minute incubation, 1 uL of enzyme mix (GST-GCK, FLAG-GKRP and diaphorase) is added to columns 1, 2, 4-48 and 1 uL of no enzyme mix (FLAG-GKRP and diaphorase) is added to column 3 and the fluorescent product resorufin generated from resazurin was monitored on a Viewlux (PerkinElmer, Shelton, CT, USA) with excitation at 525 nm and emission at 590 nm in kinetic mode where the plate was read every minute for 30 minutes. The final concentration of reagents in the reaction are 25 mM Hepes pH 7.6, 25 mM KCl, 2 mM MgCl2, 1.4 mM 2-mercaptoethanol, 0.025% BSA, 0.01% Tween-20, 0.15 mM NADP+, 5 mM glucose, 0.4 mM ATP, 4 U/ml G6PDH, 0.1 mM resazurin, 10 nM GST-GCK, 10 nM FLAG-GKRP, diaphorase (0.1 mg/mL). Data are normalized to DMSO-treated control columns with (maximum signal) and without (minimum signal) enzyme.

Hexokinase-4 (Homo sapiens) + Glucokinase regulatory protein (Homo sapiens), sequence (P35557 whole entry, looked up): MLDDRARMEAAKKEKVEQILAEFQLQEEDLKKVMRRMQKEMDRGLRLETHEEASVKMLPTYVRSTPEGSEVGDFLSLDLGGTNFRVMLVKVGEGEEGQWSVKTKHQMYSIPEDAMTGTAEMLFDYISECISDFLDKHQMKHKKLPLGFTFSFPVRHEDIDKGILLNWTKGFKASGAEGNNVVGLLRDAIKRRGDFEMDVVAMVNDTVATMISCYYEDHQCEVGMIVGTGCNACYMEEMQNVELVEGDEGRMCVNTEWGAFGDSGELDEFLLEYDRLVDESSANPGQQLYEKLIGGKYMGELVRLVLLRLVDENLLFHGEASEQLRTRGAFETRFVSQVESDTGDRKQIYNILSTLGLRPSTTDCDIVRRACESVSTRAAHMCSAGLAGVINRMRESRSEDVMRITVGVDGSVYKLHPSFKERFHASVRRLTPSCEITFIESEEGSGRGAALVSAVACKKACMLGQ
Hexokinase-4 (Homo sapiens) + Glucokinase regulatory protein (Homo sapiens), sequence (Q14397 whole entry, looked up): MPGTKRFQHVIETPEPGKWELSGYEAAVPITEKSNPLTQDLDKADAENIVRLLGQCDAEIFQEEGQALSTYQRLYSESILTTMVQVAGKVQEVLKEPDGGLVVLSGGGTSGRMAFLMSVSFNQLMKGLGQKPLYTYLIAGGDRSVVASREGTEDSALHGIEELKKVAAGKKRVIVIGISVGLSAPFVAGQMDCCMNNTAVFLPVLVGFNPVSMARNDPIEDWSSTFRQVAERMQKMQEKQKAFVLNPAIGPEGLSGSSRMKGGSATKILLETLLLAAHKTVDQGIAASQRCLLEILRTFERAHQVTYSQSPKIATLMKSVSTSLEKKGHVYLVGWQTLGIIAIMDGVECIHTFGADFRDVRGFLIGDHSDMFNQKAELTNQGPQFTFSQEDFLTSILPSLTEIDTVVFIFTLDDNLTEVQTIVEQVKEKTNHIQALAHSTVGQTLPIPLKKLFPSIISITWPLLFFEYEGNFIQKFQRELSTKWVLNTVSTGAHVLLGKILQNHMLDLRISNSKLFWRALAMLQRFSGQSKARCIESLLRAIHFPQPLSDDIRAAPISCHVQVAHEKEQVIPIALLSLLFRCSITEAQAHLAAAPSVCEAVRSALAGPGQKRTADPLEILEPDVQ

Row | SMILES | outcome
1 | COc1ccc2c(c1OC)C(=O)O[C@@H]2[C@H]1c2c(cc3c(c2OC)OCO3)CCN1C | inactive
2 | CC(C)(C)NCC(O)c1cc(O)cc(O)c1 (stereo not given) | inactive
3 | Brc1c(NC2=NCCN2)ccc2nccnc12 | inactive
4 | CC(C)NCC(O)c1cc(O)cc(O)c1 (stereo not given) | inactive
5 | O=C(CCCN1CCC(O)(c2cccc(C(F)(F)F)c2)CC1)c1ccc(F)cc1 | inactive
6 | CN(C(=O)CCCOc1ccc2[nH]c(=O)ccc2c1)C1CCCCC1 | inactive
7 | CC(C)(Oc1ccc(CCNC(=O)c2ccc(Cl)cc2)cc1)C(=O)O | inactive
8 | FC(F)(F)c1ccccc1-n1ccnc1 | inactive
9 | O=C(O)CN(CCN(CC(=O)O)CC(=O)O)CCN(CC(=O)O)CC(=O)O | inactive
10 | CSc1ccc(C(=O)c2[nH]c(=O)[nH]c2C)cc1 | inactive
11 | Cc1nnc(SCC2=C(C(=O)O)N3C(=O)[C@@H](NC(=O)Cn4cnnn4)[C@H]3SC2)s1 | inactive
12 | CN(C)C(=O)Oc1cccc([N+](C)(C)C)c1 | inactive
13 | NC/C=C/C(=O)O | inactive
14 | CCN(CC)CCOCCOC(=O)C1(c2ccccc2)CCCC1 | inactive
15 | Nc1ncn([C@@H]2O[C@H](CO)[C@@H](O)[C@H]2O)c(=O)n1 | inactive
16 | CCN(CC)CCCN(c1ccccc1)C1Cc2ccccc2C1 | inactive
17 | CN(C)CC[C@@H](c1ccc(Br)cc1)c1ccccn1 | inactive
18 | CCCN(CCC)C(=O)C(CCC(=O)O)NC(=O)c1ccccc1 (stereo not given) | inactive
19 | CCCCNC(=O)NS(=O)(=O)c1ccc(C)cc1 | inactive
20 | CC1=NS(=O)(=O)c2cc(Cl)ccc2N1 | inactive

Row | SMILES | outcome
21 | CCN1CCC[C@H]1CNC(=O)c1c(O)c(Cl)cc(Cl)c1OC | inactive
22 | CC(=O)[C@@]1(O)CC[C@H]2[C@@H]3CCC4=CC(=O)CC[C@]4(C)[C@H]3CC[C@@]21C | inactive
23 | COc1cc2c(cc1OC)-c1cc(=Nc3c(C)cc(C)cc3C)n(C)c(=O)n1CC2 | inactive
24 | CC[N+](C)(C)c1cccc(O)c1 | inactive
25 | CCN(CC)CCNC(=O)c1ccc(NC(C)=O)cc1 | inactive
26 | CN1CCN(C2=Nc3ccccc3Oc3ccc(Cl)cc32)CC1 | inactive
27 | CCc1c(C)[nH]c2c1C(=O)C(CN1CCOCC1)CC2 (stereo not given) | inactive
28 | COC(=O)C1=C(C)NC(C)=C(C(=O)OC(C)(C)CN(C)CCC(c2ccccc2)c2ccccc2)C1c1cccc([N+](=O)[O-])c1 (stereo not given) | inactive
29 | CCOC(=O)c1cnc2c(cnn2CC)c1NN=C(C)C | inactive
30 | CCN(Cc1ccncc1)C(=O)C(CO)c1ccccc1 (stereo not given) | inactive
31 | C[C@]12CCC(=O)C=C1CC[C@@H]1[C@@H]2C(=O)C[C@@]2(C)[C@H]1CC[C@]2(O)C(=O)CO | inactive
32 | CCCC(C(=O)OCCN(CC)CC)(c1ccccc1)c1ccccc1 | inactive
33 | COc1ccc(CCN(C)CCCC(C#N)(c2cc(OC)c(OC)c(OC)c2)C(C)C)cc1OC (stereo not given) | inactive
34 | CN(C)C/C=C(/c1ccc(Br)cc1)c1cccnc1 | inactive
35 | Cc1nc2ccccn2c(=O)c1CCN1CCC(C(=O)c2ccc(F)cc2)CC1 | inactive
36 | CCc1cccc(N(C)C(N)=Nc2cccc3ccccc23)c1 | inactive
37 | CCCNC(C)C(=O)Nc1ccccc1C (stereo not given) | inactive
38 | CN(C)CCOC(=O)COc1ccc(Cl)cc1 | inactive
39 | CN(C)CCCN1c2ccccc2Sc2ccccc21 | inactive
40 | OCCN1CCN(CCCN2c3ccccc3C=Cc3ccccc32)CC1 | inactive
